Molecules are shown by their SMILES. For some of these results: Results with a measured potency or affinity are listed apart.

Experimental findings from ChEMBL document CHEMBL3988442, “University of Dundee, Small-Polar-MMV Screening Library” (2021) are described below.

Common to all, as to set-up: scale not given: direction of the effect not stated beside the values
For experiment [1], the target named is Protein translocase subunit SecA (Escherichia coli (strain K12)) (UniProt P10408). Briefly: Assay to Identify E. coli SecA ATPase Inhibitors. In kind it is functional. The conditions noted are these: 30 µM.
Protein translocase subunit SecA (Escherichia coli (strain K12)), sequence (P10408 whole entry): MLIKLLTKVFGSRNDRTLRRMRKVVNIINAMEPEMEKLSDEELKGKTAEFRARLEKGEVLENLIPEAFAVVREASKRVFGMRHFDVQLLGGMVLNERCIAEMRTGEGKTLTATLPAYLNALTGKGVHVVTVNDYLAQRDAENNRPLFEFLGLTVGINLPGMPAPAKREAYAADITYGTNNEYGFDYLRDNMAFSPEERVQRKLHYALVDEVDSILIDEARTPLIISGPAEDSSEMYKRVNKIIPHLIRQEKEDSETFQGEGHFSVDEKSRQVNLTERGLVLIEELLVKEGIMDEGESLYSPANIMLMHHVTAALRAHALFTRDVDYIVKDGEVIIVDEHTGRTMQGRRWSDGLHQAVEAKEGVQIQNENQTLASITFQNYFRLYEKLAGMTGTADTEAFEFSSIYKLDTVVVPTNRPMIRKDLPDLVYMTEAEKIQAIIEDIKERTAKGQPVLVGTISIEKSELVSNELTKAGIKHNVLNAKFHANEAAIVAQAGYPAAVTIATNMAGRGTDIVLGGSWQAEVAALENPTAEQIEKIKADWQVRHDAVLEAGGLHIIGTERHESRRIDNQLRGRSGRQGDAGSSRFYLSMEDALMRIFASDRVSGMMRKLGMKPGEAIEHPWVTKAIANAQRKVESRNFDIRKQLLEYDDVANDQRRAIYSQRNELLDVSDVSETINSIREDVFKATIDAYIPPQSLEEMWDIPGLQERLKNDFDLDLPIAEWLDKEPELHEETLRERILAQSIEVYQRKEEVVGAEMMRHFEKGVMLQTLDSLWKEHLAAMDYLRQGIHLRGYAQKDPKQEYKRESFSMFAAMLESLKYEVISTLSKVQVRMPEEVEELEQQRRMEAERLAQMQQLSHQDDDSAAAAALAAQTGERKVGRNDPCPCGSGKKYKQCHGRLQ
Experiment [2] addresses T1, Ubiquitin-activating enzyme e1, putative (Leishmania donovani (strain BPK282A1)) (UniProt E9BSI1).
T1 sequence (whole entry): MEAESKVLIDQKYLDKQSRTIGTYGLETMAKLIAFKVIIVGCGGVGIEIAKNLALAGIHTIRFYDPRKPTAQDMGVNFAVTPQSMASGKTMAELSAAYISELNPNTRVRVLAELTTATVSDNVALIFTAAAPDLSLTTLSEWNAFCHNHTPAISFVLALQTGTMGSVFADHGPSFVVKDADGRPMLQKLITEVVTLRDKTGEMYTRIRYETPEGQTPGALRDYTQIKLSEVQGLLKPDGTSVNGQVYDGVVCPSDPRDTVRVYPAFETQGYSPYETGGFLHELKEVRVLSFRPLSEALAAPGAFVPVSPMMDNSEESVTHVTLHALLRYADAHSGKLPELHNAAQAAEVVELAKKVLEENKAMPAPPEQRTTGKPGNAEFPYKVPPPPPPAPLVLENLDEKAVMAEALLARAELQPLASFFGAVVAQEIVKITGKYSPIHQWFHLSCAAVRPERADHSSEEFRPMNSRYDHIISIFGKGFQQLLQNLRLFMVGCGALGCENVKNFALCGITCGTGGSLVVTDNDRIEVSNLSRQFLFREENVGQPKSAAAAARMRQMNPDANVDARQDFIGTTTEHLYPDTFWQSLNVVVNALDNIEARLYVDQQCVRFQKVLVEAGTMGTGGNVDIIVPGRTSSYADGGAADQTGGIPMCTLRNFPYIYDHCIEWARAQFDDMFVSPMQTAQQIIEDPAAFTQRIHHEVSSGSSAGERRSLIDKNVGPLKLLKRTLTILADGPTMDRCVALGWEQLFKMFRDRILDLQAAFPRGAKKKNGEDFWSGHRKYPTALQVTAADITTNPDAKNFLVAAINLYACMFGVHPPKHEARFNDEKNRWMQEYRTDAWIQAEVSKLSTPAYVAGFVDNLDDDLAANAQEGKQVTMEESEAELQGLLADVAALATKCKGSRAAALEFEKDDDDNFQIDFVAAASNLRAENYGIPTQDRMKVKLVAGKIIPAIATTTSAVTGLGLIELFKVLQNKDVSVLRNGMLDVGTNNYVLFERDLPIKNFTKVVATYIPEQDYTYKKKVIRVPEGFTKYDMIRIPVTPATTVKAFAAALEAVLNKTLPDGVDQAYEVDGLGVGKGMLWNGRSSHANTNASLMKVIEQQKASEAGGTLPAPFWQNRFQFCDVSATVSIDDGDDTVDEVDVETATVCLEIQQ
Briefly: Leishmania donovani Ubiquitin Activating Enzyme (LdE1). In kind it is functional. The conditions noted are these: 30 µM.

In experiment [3] the target is AMP-activated protein kinase, AMPK (Homo sapiens) (UniProt P54646+O43741+P54619+Q9UGJ0+Q9Y478+Q13131+Q9UGI9). In words: AMP-dependent Kinase enzyme assay. An in vitro enzyme assay that detects ADP turnover that is directly proportional to AMPK activity. This uses naive AMPK that is activated during the assay with MK-8722. In kind it is functional. The conditions noted are these: 30 µM.

Experiment [4] deals with Sialic acid-binding Ig-like lectin 9 (Homo sapiens) (UniProt Q9Y336). Briefly: Hs-Siglec9 ALPHAscreen SOP 20170721. The conditions noted are these: 10 µM.
Sialic acid-binding Ig-like lectin 9 (Homo sapiens), sequence (Q9Y336 whole entry): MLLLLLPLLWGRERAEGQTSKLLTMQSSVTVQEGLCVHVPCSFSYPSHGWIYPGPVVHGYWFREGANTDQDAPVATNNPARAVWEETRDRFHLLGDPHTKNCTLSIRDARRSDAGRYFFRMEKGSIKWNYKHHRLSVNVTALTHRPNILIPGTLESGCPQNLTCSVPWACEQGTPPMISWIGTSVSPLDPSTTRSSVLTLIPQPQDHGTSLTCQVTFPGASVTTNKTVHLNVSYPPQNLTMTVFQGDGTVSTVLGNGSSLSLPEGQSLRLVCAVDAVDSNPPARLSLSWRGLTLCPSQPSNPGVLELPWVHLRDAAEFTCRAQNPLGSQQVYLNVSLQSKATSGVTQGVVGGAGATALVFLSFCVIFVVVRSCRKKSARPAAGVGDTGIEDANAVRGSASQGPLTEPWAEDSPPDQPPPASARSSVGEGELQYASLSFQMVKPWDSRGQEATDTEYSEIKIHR
Experiment [5] relates to Trypanosoma cruzi. In words: Trypanosoma cruzi phosphomannomutase and mannose-1-phosphate guanylyltransferase assay. The format is functional. The conditions noted are these: 10 µM.
The target in experiment [6] is T2, Arginase-2, mitochondrial (Homo sapiens) (UniProt P78540).
T2 sequence (whole entry): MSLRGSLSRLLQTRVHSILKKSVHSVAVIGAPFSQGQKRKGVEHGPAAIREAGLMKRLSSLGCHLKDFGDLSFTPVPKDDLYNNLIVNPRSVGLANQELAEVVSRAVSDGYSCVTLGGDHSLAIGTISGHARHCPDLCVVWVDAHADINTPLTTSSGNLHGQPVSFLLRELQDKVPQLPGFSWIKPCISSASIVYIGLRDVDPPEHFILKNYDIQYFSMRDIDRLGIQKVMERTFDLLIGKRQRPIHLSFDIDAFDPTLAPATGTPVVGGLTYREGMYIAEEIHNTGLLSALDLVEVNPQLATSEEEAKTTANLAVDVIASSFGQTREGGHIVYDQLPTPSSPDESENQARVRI
Briefly: in vitro enzyme assay to detect the production of urea directly proportional to the activity of Arginase II. Also: in the data most compounds retested in dose-response had high values. The format is functional. The conditions noted are these: 33.3 µM.

Experiment [7] addresses T3, Proteasome subunit beta (Trypanosoma cruzi) (UniProt O96673).
T3 sequence (whole entry): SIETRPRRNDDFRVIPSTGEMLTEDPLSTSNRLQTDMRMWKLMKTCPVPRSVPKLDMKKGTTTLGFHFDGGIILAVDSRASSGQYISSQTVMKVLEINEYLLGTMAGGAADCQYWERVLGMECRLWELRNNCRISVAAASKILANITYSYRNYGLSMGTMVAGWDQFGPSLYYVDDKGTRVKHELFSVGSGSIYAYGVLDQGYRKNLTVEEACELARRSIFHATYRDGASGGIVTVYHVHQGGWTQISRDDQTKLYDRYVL
Briefly: Trypanosoma cruzi proteasome chymotrypsin-like activity (TcProtChymo) assay. Also: in the data most compounds retested in dose-response had high values. In kind it is functional. The conditions noted are these: 9.37 µM.

For experiment [8], the species on record is Homo sapiens. Briefly: To identify inhibition of the IFN signalling (Jak-Stat) pathway via expression of an eGFP reporter gene under the control of an IFN-stimulated response element (ISRE) containing MxA promoter. The format is functional. The conditions noted are these: 30 µM. For orientation: In a reporter assay the amount or activity of a reporter protein is the signal.

For experiment [9], the target named is T4, Tyrosyl-tRNA synthetase, putative (Trypanosoma cruzi (strain CL Brener)) (UniProt Q4DSP6).
T4 sequence (whole entry): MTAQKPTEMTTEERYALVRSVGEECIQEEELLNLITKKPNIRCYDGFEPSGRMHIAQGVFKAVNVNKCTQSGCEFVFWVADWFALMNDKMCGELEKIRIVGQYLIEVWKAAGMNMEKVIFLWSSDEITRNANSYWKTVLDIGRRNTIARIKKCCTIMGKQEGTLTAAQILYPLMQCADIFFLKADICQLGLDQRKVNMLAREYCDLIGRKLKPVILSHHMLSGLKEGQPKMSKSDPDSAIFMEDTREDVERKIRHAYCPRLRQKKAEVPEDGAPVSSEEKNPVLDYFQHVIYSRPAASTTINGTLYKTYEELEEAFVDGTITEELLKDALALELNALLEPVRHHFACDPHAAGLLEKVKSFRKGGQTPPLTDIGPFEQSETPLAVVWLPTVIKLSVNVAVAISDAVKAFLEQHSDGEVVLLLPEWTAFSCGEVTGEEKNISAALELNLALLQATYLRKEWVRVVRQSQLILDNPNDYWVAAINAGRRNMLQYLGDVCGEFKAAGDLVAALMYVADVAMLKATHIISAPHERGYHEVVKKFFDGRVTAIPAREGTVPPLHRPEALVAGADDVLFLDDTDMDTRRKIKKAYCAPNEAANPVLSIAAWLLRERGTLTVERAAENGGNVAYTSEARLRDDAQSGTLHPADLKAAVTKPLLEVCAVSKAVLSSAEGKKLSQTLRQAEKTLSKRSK
Briefly: Trypanosoma cruzi tyrosyl tRNA synthetase (TcYRS) _High Tyrosine SOP. Also: in the data most compounds retested in dose-response had high values. As to conditions: 30 µM. In kind it is functional.

The target of experiment [10] is T4, Tyrosyl-tRNA synthetase, putative (Trypanosoma cruzi (strain CL Brener)). In words: Trypanosoma cruzi tyrosyl tRNA synthetase (TcYRS) SOP. In kind it is functional. As to conditions: 30 µM.
The target of experiment [11] is Chromo domain-containing protein 1 (Saccharomyces cerevisiae (strain ATCC 204508 / S288c) (Baker's yeast)) (UniProt P32657). Briefly: ScCHD-1 Enzyme Inhibition Assay. Also: in the data most compounds retested in dose-response had high values. In kind it is functional. As to conditions: 30 µM.
Chromo domain-containing protein 1 (Saccharomyces cerevisiae (strain ATCC 204508 / S288c) (Baker's yeast)), sequence (P32657 whole entry, the tested form may be a part): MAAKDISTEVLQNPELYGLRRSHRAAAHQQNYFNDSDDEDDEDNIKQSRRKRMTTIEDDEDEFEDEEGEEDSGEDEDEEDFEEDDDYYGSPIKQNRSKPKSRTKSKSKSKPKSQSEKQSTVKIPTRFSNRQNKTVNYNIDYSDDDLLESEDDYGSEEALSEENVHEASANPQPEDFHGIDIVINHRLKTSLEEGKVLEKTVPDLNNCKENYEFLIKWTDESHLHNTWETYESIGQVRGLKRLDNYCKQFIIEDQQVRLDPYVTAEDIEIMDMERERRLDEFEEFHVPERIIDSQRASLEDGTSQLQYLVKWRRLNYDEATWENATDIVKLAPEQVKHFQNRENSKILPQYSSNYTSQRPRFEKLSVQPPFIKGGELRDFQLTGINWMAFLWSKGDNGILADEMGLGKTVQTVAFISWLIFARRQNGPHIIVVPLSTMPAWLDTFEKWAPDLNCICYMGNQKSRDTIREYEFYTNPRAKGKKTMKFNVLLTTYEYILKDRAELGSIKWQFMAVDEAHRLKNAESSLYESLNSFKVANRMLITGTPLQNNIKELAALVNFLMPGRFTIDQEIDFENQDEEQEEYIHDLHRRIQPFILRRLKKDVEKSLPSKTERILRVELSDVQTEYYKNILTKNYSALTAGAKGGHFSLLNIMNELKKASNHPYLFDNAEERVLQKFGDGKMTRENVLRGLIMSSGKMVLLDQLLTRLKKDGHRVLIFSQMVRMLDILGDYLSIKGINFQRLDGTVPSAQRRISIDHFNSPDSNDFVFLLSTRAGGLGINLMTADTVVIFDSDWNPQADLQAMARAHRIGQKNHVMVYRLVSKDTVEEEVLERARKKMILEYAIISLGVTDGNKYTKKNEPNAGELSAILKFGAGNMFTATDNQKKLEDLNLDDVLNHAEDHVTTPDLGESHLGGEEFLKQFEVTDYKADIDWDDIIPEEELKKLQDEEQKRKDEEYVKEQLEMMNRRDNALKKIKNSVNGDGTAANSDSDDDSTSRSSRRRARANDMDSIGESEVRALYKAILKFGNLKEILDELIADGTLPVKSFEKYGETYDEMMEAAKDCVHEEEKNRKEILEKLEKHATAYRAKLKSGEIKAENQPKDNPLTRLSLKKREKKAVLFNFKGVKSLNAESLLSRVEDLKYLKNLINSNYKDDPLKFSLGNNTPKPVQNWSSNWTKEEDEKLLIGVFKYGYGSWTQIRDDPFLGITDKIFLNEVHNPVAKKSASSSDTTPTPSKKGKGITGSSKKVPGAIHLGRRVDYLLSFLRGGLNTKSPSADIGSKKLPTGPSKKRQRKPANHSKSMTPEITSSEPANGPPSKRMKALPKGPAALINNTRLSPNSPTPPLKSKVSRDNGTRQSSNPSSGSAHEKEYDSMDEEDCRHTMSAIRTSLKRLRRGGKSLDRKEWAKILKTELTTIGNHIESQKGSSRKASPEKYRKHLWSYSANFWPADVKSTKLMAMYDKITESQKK

Consider `CNC(=O)c1cc2c(nc1N(C)C)CCN(S(=O)(=O)C1CC1)CC2`, for which the Percent Effect in [1] was -2.36%; in experiment [2], 10.4%; in experiment [3], -2.46%; in experiment [4], -6.22%; in [5], -10.8%; in experiment [6] it was 9.68%. In addition, the Percent Effect was 8.7% in experiment [7]; 0.586% in [8]; -3.17% in experiment [9]; -3.85% in experiment [10]; -7.64% in experiment [11].

For the molecule `Cc1ccc(N2CCCC3(COCCN(c4nccs4)C3)C2)nn1` (stereo not drawn), the Percent Effect was 0.955% in experiment [1]; 0% in experiment [2]; -4.27% in [3]; 3.78% in experiment [4]; 1.79% in experiment [5]; 1.2% in experiment [6]. The Percent Effect in [7] is 11.7%; in [8] it was -6.58%; in [9] it was 5.21%; in experiment [10], 3.7%; in experiment [11], -1.92%.

Regarding `NC(=O)C1CN(Cc2c[nH]cn2)CCN(C2CCOCC2)C1` (stereo not drawn), the Percent Effect was 1.35% in experiment [1]; 4.05% in [2]; 5.54% in [3]; 9.65% in [4]; -7.12% in experiment [5]; 18.8% in experiment [6]. Besides, the Percent Effect is 7.02% in experiment [7]; 19.2% in [8]; 12.9% in experiment [9]; 19.5% in experiment [10]; -6.44% in experiment [11].

Regarding `COc1ccc(-c2noc(CN3CCc4cncnc4C3)n2)cc1`, the Percent Effect in [1] was -3.37%; in experiment [2], -15.8%; in experiment [3] it was -14.9%; in experiment [4], 2.94%; in [5], 7.52%; in [6], 0%. Besides, the Percent Effect in [7] amounted to 18.6%; in experiment [8] it was 8.69%; in experiment [9], 8.33%; in [10], 9.76%; in experiment [11], 25%.

As to `Cc1ccoc1C(=O)NCC(Cc1ccc(F)cc1)C(N)=O` (stereo not drawn), the Percent Effect was -1.94% in [1]; 18.2% in experiment [2]; 4.14% in experiment [3]; 0.338% in [4]; 3.62% in [5]; 4.42% in [6]. Moreover, the Percent Effect was 15.3% in experiment [7]; -1.29% in experiment [8]; 7.62% in [9]; 23.5% in [10]; -14.3% in experiment [11].

As for `O=C(CN1CCc2c(ncn2C2CC2)C1)NC1CC1`, the Percent Effect in experiment [1] is -2.66%; in [2] it was -3.8%; in experiment [3], -0.272%; in experiment [4], 5.53%; in experiment [5] it was -2.56%; in [6] it was 3.66%. Further, the Percent Effect in experiment [7] was 9.09%; in experiment [8], 5.09%; in [9] it was 2.08%; in experiment [10], 5.06%; in experiment [11], -4.23%.

On to `CCS(=O)(=O)CCNC(=O)c1ccc(-c2ccc(C)cc2)cc1F`, for which the Percent Effect in experiment [1] is -3.31%; in experiment [2], 5.2%; in experiment [3] it was -1.14%; in [4], 2.26%; in [5], -2.26%; in experiment [6] it was -2.76%. For the same molecule, the Percent Effect in experiment [7] is 14.6%; in experiment [8], 18.8%; in experiment [9] it was -14%; in [10], 1.24%; in [11], 2.27%.

For the molecule `CCc1ccccc1C(=O)N1CCN(S(C)(=O)=O)[C@@H](C)C1`, the Percent Effect in experiment [1] was 2.08%; in [2] it was 2.74%; in experiment [3] it was 0.603%; in [4] it was 7.54%; in experiment [5], 5.09%; in experiment [6] it was 3.18%. Also, the Percent Effect in experiment [7] was 8.34%; in [8], -4.78%; in [9] it was 1.07%; in experiment [10], 0%; in [11], -1.37%.
